Experimental findings from PubChem BioAssay are described below.

Calls of active or inactive are those of the source.

A short description of test [1]: small molecules captured by biotinylated probe aFSTL3 – biochemical, small-molecule microarray, fluorescence 635/667, stem cell growth factor project, primary screen (AID 1064).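 Also: measures binding of the biotinylated anti-FSTL3 antibody to printed compounds.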 The note with it: higher = more signal.
Test [2] is described as follows: binders from COS7 lysate, DM2A8 probe, primary screen, torsin A project, cell lysate, small-molecule microarray, fluorescence 635/667 (AID 1065). The following applies: higher = more signal, COS7 lysate expressing mutant human TOR1A.
A short description of test [3]: small molecules captured by biotinylated probe aFGF2 – biochemical, small-molecule microarray, fluorescence 635/667, stem cell growth factor project, primary screen (AID 1067).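 Also: measures binding of biotinylated aFGF2 protein to printed compounds on slides; z-score merges feature fluorescence and signal-to-noise across triplicate slides.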 The note with it: higher = more signal.
The nature of test [4]: small molecules captured by biotinylated probe aFGF10 – biochemical, small-molecule microarray, fluorescence 635/667, stem cell growth factor project, primary screen (AID 1071).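 Also: score merges 667 nm spot intensity and signal to noise from triplicate slides.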 The following applies: higher = more signal.
Test [5] addresses Neurogenic locus notch homolog protein 2 (Homo sapiens) (UniProt Q04721). The experiment in a line: small molecules binding Notch2 protein – biochemical, small-molecule microarray, 635 nm fluorescence, stem cell growth factors, primary screen (AID 1073). The following applies: higher = more signal.
Test [6] addresses Pro-neuregulin-1, membrane-bound isoform (Homo sapiens) (UniProt Q02297). The experiment in a line: small molecules binding neuregulin-1 protein – biochemical, small-molecule microarray, fluorescence 635/667, psychiatric disease protein project, primary screen (AID 1075).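 Also: score combines 667 nm spot fluorescence with signal to noise.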 The note with it: NRG1 binding, 635 nm fluorescence, higher = more signal.
For test [7], the system named is Neuregulin-1 EGF-like domain. The experiment in a line: small molecules binding NRG1 EGF domain – biochemical, small-molecule microarray, 635 nm fluorescence, primary screen (AID 1081).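 Also: binding of the protein to compounds printed on small-molecule microarray slides.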 The note with it: higher = more signal.
Test [8] in a line: FRG1 expression reporter modulators in myotubes – cell-based, C2C12 myotubes, firefly/Renilla luciferase, luminescence, FRG1 inhibition for FSHD, primary screen (AID 1084). The following applies: FRG1 promoter luciferase, higher = more signal, called active from +8 up or from −8 down.
Test [9] is described as follows: small molecules captured by biotinylated probe aFST – biochemical, small-molecule microarray, fluorescence 635/667, stem cell growth factor project, primary screen (AID 1086).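 Also: score merges 667 nm fluorescence with signal-to-noise of each printed compound spot.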 The note with it: higher = more signal.
Test [10] is described as follows: binders of probe aHhip on microarray, primary screen, stem cell growth factor project, biochemical, small-molecule microarray, fluorescence 635/667 (AID 1087).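 Also: score merges spot fluorescence at 667nm with spot signal to noise ratio.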 The following applies: higher = more signal.
Test [11] concerns PRMT1 (protein arginine N-methyltransferase 1). Description: small molecules binding arginine methyltransferase PRMT1 – biochemical, small-molecule microarray, 635 nm fluorescence, primary screen (AID 1088).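 Also: binding of Prmt1 protein to compounds spotted on small-molecule microarray slides.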 The note with it: higher = more signal.
Test [12] in a line: growth effects on S. cerevisiae YJM789 – YJM789 clinical isolate, OD600, 24 h, basal, primary screen (AID 1089).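 Also: growth of clinical yeast isolate S. cerevisiae YJM 789 seeded 1000 cells per well; test concentration not given here.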 The following applies: higher = more signal, called active from +8 up or from −8 down.
A short description of test [13]: S. pombe growth modifiers, basal conditions – strain 972, OD600, 24 h, no modulator, primary screen (AID 1090).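 Also: basal condition with compound alone and no growth modifier present; test concentration not given here.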 The note with it: S. pombe 972 growth, higher = more signal, called active from +8 up or from −8 down.
Test [14] is described as follows: budding yeast growth modifiers under rapamycin – strain BY4716, OD600, 96 h, primary screen (AID 1091). Also: test concentration not given here. The following applies: S. cerevisiae BY4716 + rapamycin, higher = more signal, called active from +8 up or from −8 down.
Test [15] concerns the target Torsin-1A-interacting protein 2 (Homo sapiens) (UniProt Q8NFQ8). Description: small molecules binding lysate-expressed LULL1 – cell lysate, human LULL1 lysate, 635/667 nm fluorescence, primary screen (AID 1092).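 Also: score merges per-feature 667 nm fluorescence with signal-to-noise.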 The note with it: small-molecule microarray, hLULL1 lysate binding, 635 nm fluorescence; higher = more signal.
A short description of test [16]: optical density change of DRC41 E. coli – strain DRC41, OD650, 24 h, E. coli filamentation project, primary screen (AID 1093).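 Also: MC1000 strain lacking acrAB efflux and sulA so SOS filamentation is blocked; test concentration not given here.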 The note with it: E. coli DRC41 growth, higher = more signal, called active from +8 up or from −8 down.
The nature of test [17]: probe aLefty2 binding to arrayed compounds – biochemical, biotinylated probe, 635/667 nm fluorescence, primary screen (AID 1094).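 Also: score merges spot fluorescence near 667 nm with spot signal-to-noise ratio.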 The note with it: small-molecule microarray, higher = more signal.
For test [18], the system named is Noggin (protein binding on small-molecule microarray). Description: small molecules binding Noggin protein – biochemical, 635/667 nm fluorescence, primary screen (AID 1095).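 Also: score merges 667 nm feature fluorescence with signal to noise over triplicate slides.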 The following applies: 635 nm fluorescence, higher = more signal.
Test [19] addresses Neurogenic locus notch homolog protein 3 (Homo sapiens) (UniProt Q9UM47). The experiment in a line: small molecules binding NOTCH3 protein – biochemical, 635/667 nm fluorescence, primary screen (AID 1096). The note with it: small-molecule microarray, 635 nm fluorescence, higher = more signal.
A short description of test [20]: probe aEGFR binding to arrayed compounds – biochemical, biotinylated probe, 635/667 nm fluorescence, primary screen (AID 1097).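 Also: probe is a biotinylated anti-EGFR antibody binding compounds printed on slides; score combines fluorescence near 667 nm and signal to noise of each spot.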 The following applies: small-molecule microarray, higher = more signal.

Chain of Pro-neuregulin-1, membrane-bound isoform (Homo sapiens) (Q02297 whole entry, looked up, the tested form may be a part, canonical isoform): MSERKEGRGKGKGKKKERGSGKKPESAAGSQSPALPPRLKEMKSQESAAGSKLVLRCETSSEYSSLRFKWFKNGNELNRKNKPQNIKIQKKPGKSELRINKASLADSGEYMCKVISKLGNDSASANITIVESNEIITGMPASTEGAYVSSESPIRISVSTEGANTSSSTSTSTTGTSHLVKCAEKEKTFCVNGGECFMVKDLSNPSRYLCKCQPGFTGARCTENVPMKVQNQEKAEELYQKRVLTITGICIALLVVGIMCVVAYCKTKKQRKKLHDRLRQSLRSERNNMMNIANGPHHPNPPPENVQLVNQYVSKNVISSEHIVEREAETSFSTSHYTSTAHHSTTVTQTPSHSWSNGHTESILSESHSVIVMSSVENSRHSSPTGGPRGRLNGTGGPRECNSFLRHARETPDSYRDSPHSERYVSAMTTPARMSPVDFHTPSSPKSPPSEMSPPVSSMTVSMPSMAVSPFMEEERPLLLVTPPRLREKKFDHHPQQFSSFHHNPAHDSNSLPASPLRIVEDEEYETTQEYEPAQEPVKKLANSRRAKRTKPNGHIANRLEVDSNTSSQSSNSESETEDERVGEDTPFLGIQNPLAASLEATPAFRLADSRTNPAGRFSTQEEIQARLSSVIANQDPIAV
Chain of Neurogenic locus notch homolog protein 3 (Homo sapiens) (Q9UM47 whole entry, looked up): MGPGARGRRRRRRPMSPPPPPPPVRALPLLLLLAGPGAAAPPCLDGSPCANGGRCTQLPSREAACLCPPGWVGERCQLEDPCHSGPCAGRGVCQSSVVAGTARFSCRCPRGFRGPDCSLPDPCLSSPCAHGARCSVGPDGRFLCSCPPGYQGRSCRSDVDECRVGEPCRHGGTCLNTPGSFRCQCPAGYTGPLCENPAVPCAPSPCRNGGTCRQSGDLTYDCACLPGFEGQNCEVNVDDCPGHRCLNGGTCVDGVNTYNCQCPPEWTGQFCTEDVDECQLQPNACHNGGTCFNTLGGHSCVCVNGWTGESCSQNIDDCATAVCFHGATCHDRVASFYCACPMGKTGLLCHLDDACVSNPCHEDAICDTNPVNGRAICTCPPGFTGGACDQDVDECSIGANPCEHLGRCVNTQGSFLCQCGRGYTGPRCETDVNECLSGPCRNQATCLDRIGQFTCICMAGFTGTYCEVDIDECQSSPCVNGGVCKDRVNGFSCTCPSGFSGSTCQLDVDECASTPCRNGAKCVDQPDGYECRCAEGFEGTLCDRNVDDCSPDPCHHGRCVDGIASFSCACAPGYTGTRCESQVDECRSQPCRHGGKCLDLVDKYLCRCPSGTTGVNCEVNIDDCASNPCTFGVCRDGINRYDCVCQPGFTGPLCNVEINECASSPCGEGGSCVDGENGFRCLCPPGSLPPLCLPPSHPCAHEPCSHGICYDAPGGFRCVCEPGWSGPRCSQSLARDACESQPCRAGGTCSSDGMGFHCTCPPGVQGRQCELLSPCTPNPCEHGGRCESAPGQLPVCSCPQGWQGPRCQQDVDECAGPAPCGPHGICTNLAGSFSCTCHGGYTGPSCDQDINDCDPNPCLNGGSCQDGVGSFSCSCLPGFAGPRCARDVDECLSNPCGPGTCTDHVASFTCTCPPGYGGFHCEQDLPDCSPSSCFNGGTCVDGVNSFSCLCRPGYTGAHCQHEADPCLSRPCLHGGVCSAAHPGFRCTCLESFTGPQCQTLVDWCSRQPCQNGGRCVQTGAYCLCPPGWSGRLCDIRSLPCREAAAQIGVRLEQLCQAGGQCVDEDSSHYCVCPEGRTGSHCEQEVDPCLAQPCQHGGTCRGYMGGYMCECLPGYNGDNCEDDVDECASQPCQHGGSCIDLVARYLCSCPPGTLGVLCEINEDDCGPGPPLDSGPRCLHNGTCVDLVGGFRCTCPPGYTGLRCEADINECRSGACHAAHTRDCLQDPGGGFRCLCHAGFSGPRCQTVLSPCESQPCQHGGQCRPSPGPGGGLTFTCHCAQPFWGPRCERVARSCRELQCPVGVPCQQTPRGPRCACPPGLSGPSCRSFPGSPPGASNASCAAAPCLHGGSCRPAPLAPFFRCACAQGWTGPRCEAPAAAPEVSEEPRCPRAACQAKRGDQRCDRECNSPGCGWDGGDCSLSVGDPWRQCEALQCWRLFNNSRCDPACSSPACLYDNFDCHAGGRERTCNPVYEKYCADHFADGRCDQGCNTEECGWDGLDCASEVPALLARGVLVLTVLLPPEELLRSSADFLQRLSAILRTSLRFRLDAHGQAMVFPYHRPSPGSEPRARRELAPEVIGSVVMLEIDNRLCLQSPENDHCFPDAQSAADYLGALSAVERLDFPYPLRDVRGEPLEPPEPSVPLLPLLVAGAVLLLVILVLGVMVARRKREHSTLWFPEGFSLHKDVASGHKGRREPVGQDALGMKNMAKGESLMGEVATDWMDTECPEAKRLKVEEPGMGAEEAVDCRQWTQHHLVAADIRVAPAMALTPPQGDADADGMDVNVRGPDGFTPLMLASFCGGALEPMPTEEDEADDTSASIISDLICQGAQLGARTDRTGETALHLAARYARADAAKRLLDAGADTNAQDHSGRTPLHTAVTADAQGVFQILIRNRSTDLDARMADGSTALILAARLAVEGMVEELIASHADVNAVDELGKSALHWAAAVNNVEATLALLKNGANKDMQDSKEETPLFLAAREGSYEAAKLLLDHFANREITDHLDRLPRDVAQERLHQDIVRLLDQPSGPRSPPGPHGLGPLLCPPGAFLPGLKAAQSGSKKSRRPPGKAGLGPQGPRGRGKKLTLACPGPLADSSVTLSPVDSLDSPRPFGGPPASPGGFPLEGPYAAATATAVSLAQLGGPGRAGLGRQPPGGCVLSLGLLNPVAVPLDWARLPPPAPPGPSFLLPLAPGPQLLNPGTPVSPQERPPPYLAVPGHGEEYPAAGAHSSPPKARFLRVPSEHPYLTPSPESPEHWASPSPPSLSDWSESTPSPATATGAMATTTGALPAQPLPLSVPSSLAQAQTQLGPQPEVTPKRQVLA
Chain of Torsin-1A-interacting protein 2 (Homo sapiens) (Q8NFQ8 whole entry, looked up): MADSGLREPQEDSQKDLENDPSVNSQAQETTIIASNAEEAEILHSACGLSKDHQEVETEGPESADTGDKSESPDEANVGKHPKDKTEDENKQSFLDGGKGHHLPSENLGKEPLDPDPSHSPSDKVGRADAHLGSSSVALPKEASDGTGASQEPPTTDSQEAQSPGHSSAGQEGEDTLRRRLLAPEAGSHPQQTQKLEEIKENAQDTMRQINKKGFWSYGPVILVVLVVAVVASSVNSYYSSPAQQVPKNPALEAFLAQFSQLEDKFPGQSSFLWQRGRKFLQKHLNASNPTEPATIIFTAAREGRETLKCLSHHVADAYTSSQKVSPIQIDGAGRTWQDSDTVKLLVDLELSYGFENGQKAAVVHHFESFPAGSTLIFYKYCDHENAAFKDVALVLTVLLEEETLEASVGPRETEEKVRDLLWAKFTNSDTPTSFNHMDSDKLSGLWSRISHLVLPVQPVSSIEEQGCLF

For `CN1C(=O)C2C=CC(C(O)c3ccc(F)cc3)N(NC(=O)OC(C)(C)C)C2C1=O` (stereo not given), the composite z-score in test [1] was -0.179; in test [2], -0.598; in test [3], 0.0505; in [4], 0.257; in test [5], 1; in test [6], 1.68. Also, the composite z-score in test [7] is 1.38; in [9] it was 0.734; in test [10] it was -0.0464; in test [11] it was 0.219; in [15], 3.28; in test [17], -0.0154. For the same compound, the composite z-score is -0.205 in [18], 0.816 in [19] and -0.0531 in [20]. Further, the z-score in test [8] is 0.186 (inactive); in test [12], 1.19 (inactive); in test [13], 2.11 (inactive); in test [14], 1.71 (inactive); in test [16], -1.31 (inactive).

With `NCCCCCNC(=O)[C@@H]1C[C@@H]2C(=O)N3CCC[C@H]3C(=O)N2[C@@H]1c1ccc(O)cc1`, the composite z-score was 1.19 in test [1]; 0.0642 in [2]; 0.0232 in test [3]; 0.42 in test [4]; 0.714 in test [5]; 0.976 in [6]. Moreover, the composite z-score is 1.1 in [7]; 1 in test [9]; 0.0053 in test [10]; 0.61 in test [11]; 1.97 in test [15]; 0.512 in test [17]. For the same compound, the composite z-score in test [18] was 0.408; in test [19] it was 0.391; in test [20], 0.171. The z-score in [8] was 0.0207 (inactive); in test [12], 0.758 (inactive); in test [13] it was -0.986 (inactive); in [14] it was 1.3 (inactive); in test [16] it was 1.05 (inactive).

Consider `C=C[C@@H](OC)[C@H](OC(=O)Nc1ccc(SC)cc1)c1ccc(OCCO)cc1`, for which the composite z-score in test [1] was determined as 0.0275; in [2] it was 0.363; in test [3] it was 0.0166; in test [4], 0.485; in [5] it was 0.794; in test [6], 1.43. Also, the composite z-score in test [7] is 1.33; in test [9], 0.574; in [10], 0.675; in test [11] it was 1.13; in test [15], 2.11; in test [17], -0.057. The composite z-score is 0.822 in test [18], 0.82 in test [19] and -0.039 in [20]. The z-score is 6.53 (inactive) in test [8]; 0.456 (inactive) in test [12]; -0.675 (inactive) in test [13]; 0.0094 (inactive) in [14]; 0.0144 (inactive) in test [16].

Take `C[C@]1(C(=O)O)c2ccccc2C(=O)N(Cc2ccc(OC(F)(F)F)cc2)[C@H]1c1ccc(CO)cc1`: the composite z-score in test [1] was 0.592; in test [2], -0.139; in test [3] it was -0.0442; in test [4], -0.106; in test [5] it was -0.0052; in [6] it was 0.787. In addition, the composite z-score in [7] is 0.509; in test [9], 0.302; in [10] it was -0.226; in test [11], -0.0461; in [15], 0.945; in test [17] it was 0.122. Besides, the results for the composite z-score in [18], in test [19] and in [20] were -0.94, -0.505 and -0.179, respectively. Also, the z-score in test [8] is -1.27 (inactive); in test [12] it was -0.691 (inactive); in test [13] it was -0.767 (inactive); in test [14], -0.686 (inactive); in [16] it was 0.402 (inactive).

Take `[N-]=[N+]=NCc1ccccc1[C@@H]1OC(c2ccc(OCCCO)cc2)=N[C@]1(Cc1ccccc1N=[N+]=[N-])C(=O)N1CCCCC1`: the composite z-score in [1] was -0.0244; in test [2] it was 1.17; in [3], -0.0599; in test [4], 0.227; in test [5], 1.55; in test [6], 1.16. The composite z-score came out at 1.23 in [7]; 0.882 in [9]; 0.38 in [10]; 1.38 in test [11]; 3.18 in test [15]; 0.0216 in test [17]. Also, the results for the composite z-score in test [18], in test [19] and in test [20] were 0.345, 0.921 and 0.706, respectively. Besides, the z-score in [8] is -0.878 (inactive); in test [12], -0.0524 (inactive); in test [13], -1.17 (inactive); in test [14], 2.24 (inactive); in test [16], 0.379 (inactive).
